Results taken from PubChem BioAssay (EPA / NIEHS).
Active and inactive are the calls of the source. Rule for the calls: active = hit-call score of the fitted dose curve at least 0.9, where 1 is the maximum; inactive = score below 0.9.

Experiments:
[1] = read-out: Interleukin-1 alpha (IL1a), IL1A (gene 3552); experiment: BSK_KF3CT_IL1a: BioMAP Diversity Plus: KF3CT Assay for Interleukin-1 alpha (IL1a) Biomarker Activity (AID 2283070); details: primary human keratinocytes with fibroblasts; actives raise or lower the signal
In short: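 Human keratinocyte plus foreskin fibroblast primary co-culture, sampled 24 h after chemical dosing. IL-1a measured by ELISA; responses fitted bidirectionally against DMSO baseline (negative control), so gain or loss of signal both count.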

[2] = read-out: TIMP metallopeptidase inhibitor 2 (TIMP2), TIMP2 (gene 7077); experiment: BSK_KF3CT_TIMP2: BioMAP Diversity Plus: KF3CT Assay for TIMP metallopeptidase inhibitor 2 (TIMP2) Biomarker Activity (AID 2283071); details: primary human keratinocytes with fibroblasts; actives raise or lower the signal
In short: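 Keratinocyte–fibroblast co-culture, 24 h exposure; TIMP-2 ELISA, DMSO-normalised bidirectional fit. Parallel SRB (0.1%, TCA-fixed, 560 nm) total-protein staining gauges cytotoxicity.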

[3] = read-out: Transforming growth factor beta 1 (TGFb1), TGFB1 (gene 7040); experiment: BSK_KF3CT_TGFb1: BioMAP Diversity Plus: KF3CT Assay for Transforming growth factor beta 1 (TGFb1) Biomarker Activity (AID 2283072); details: primary human keratinocytes with fibroblasts; actives raise or lower the signal
In short: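 Signal changes in either direction, relative to DMSO, define activity here. TGF-b1 is read by ELISA from a human keratinocyte-fibroblast co-culture 24 h post-dose.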

[4] = read-out: C-C motif chemokine 2 (Homo sapiens) (UniProt P13500); experiment: BSK_KF3CT_MCP1: BioMAP Diversity Plus: KF3CT Assay for Monocyte Chemoattractant Protein 1 (MCP1/CCL2) Biomarker Activity (AID 2283073); details: primary human keratinocytes with fibroblasts; actives raise or lower the signal
In short: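 Human keratinocyte–foreskin fibroblast co-culture; MCP-1 measured by ELISA 24 h after dosing. Bidirectional fit vs DMSO; cytotoxicity tracked by SRB total protein in parallel cultures.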

[5] = read-out: Matrix Metallopeptidase 9 (MMP9), MMP9 (gene 4318); experiment: BSK_KF3CT_MMP9: BioMAP Diversity Plus: KF3CT Assay for Matrix Metallopeptidase 9 (MMP9) Biomarker Activity (AID 2283074); details: primary human keratinocytes with fibroblasts; actives raise or lower the signal;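 for AC50: MMP9 protein level quantified by ELISA in the co-culture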
In short: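 Keratinocyte plus foreskin fibroblast human primary skin co-culture was dosed with chemical and MMP-9 was quantified by ELISA 24 h later. Bidirectional curve fitting used DMSO as negative control and activity baseline.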

[6] = read-out: urokinase plasminogen activator (uPA), PLAU (gene 5328); experiment: BSK_KF3CT_uPA: BioMAP Diversity Plus: KF3CT Assay for urokinase plasminogen activator (uPA) Biomarker Activity (AID 2283075); details: primary human keratinocytes with fibroblasts; actives raise or lower the signal
In short: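 Human keratinocyte plus foreskin fibroblast primary co-culture exposed to chemical for 24 h. uPA levels were quantified by ELISA, and activity was fitted bidirectionally against a DMSO negative-control baseline.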

[7] = read-out: E-selectin (Homo sapiens) (UniProt P16581); experiment: BSK_LPS_Eselectin: BioMAP Diversity Plus: LPS Assay for Eselectin Biomarker Activity (AID 2283077); details: primary human HUVEC with PBMC; actives raise or lower the signal
In short: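 Human umbilical vein endothelial cells co-cultured with PBMC under LPS stimulation; cell-surface E-selectin measured by ELISA 24 h after dosing. Change in either direction versus DMSO, with SRB total-protein staining in parallel cultures for cytotoxicity.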

[8] = read-out: Interleukin-8 (IL8), CXCL8 (gene 3576); experiment: BSK_LPS_IL8: BioMAP Diversity Plus: LPS Assay for Interleukin-8 (IL8) Biomarker Activity (AID 2283078); details: primary human HUVEC with PBMC; actives raise or lower the signal
In short: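 Human umbilical vein endothelial cells co-cultured with PBMC, LPS-stimulated, exposed to compound for 24 h. IL-8 quantified by ELISA; fitted in both directions against DMSO, with SRB total-protein staining of parallel cultures for cytotoxicity.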

[9] = BSK_LPS_SRB: Viability Assessment in the BioMAP Diversity Plus: LPS Assay (AID 2283079); details: primary human HUVEC with PBMC;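 note: total protein by sulforhodamine B absorbance as a cytotoxicity measure; measured one day after compound addition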
In short: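 Co-culture of human umbilical vein endothelial cells and PBMC, read 24 h after dosing. Total protein by 0.1% SRB staining after 10% TCA fixation, absorbance at 560 nm; bidirectional fit against DMSO.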

[10] = read-out: Interleukin-1 alpha (IL1a), IL1A (gene 3552); experiment: BSK_LPS_IL1a: BioMAP Diversity Plus: LPS Assay for Interleukin-1 alpha (IL1a) Biomarker Activity (AID 2283080); details: primary human HUVEC with PBMC; actives raise or lower the signal
In short: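 Human umbilical vein endothelial cells co-cultured with PBMC and stimulated with LPS; IL-1a measured by ELISA 24 h after dosing. Bidirectional fitting against DMSO; cytotoxicity checked by SRB staining in parallel cultures.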

[11] = read-out: Monocyte Chemoattractant Protein-1 (MCP1), CCL2 (gene 6347); experiment: BSK_LPS_MCP1: BioMAP Diversity Plus: LPS Assay for Monocyte Chemoattractant Protein-1 (MCP1) Biomarker Activity (AID 2283081); details: primary human HUVEC with PBMC; actives raise or lower the signal
In short: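 Human umbilical vein endothelial cells co-cultured with PBMC, LPS-stimulated; secreted MCP-1 measured by ELISA 24 h after compound addition. Bidirectional curve fitting against DMSO baseline; SRB total-protein staining in parallel cultures for cytotoxicity.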

[12] = BSK_LPS_PGE2: BioMAP Diversity Plus: LPS Assay for Prostaglandin E2 (PGE2) Biomarker Activity (AID 2283082); details: primary human HUVEC with PBMC; actives raise or lower the signal;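 for AC50: secreted prostaglandin E2 measured by ELISA in LPS-stimulated co-culture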
In short: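 Endpoint derived from bidirectional curve fitting versus DMSO of ELISA-measured PGE2 in LPS-stimulated human primary vascular co-culture (HUVEC with PBMC) harvested at 24 h.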

[13] = read-out: Macrophage colony-stimulating factor (MCSF), CSF1 (gene 1435); experiment: BSK_LPS_MCSF: BioMAP Diversity Plus: LPS Assay for Macrophage colony-stimulating factor (MCSF) Biomarker Activity (AID 2283083); details: primary human HUVEC with PBMC; actives raise or lower the signal
In short: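 HUVEC–PBMC co-culture, M-CSF measured by ELISA 24 h after chemical dosing. Fitted in both directions relative to DMSO as negative control; overt cytotoxicity assessed by SRB total-protein staining in parallel cultures.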

[14] = read-out: Tissue Factor, F3 (gene 2152); experiment: BSK_LPS_TissueFactor: BioMAP Diversity Plus: LPS Assay for Tissue Factor Biomarker Activity (AID 2283084); details: primary human HUVEC with PBMC; actives raise or lower the signal
In short: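 Human umbilical vein endothelial cells co-cultured with PBMC were dosed with compound. Cell-surface CD142 was measured by ELISA 24 h later. Activity was fitted bidirectionally against DMSO, with SRB total-protein staining in parallel cultures for cytotoxicity.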

[15] = read-out: Tumor necrosis factor (Homo sapiens) (UniProt P01375); experiment: BSK_LPS_TNFa: BioMAP Diversity Plus: LPS Assay for Tumour Necrosis Factor alpha (TNFa) Biomarker Activity (AID 2283085); details: primary human HUVEC with PBMC; actives raise or lower the signal;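 for AC50: TNFa protein level quantified by ELISA in the co-culture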
In short: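 Primary human vascular co-culture of HUVEC and PBMC; TNFa ELISA 24 h after treatment, analysed as increase or decrease relative to DMSO control.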

[16] = read-out: Vascular cell adhesion molecule 1 (VCAM1), VCAM1 (gene 7412); experiment: BSK_LPS_VCAM1: BioMAP Diversity Plus: LPS Assay for Vascular cell adhesion molecule 1 (VCAM1) Biomarker Activity (AID 2283086); details: primary human HUVEC with PBMC; actives raise or lower the signal
In short: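 Primary human vascular co-culture (umbilical vein endothelium plus PBMC) stimulated with LPS received chemical; 24 h later VCAM-1 was read by ELISA. Overt cytotoxicity was assessed by sulforhodamine B staining of parallel cultures at the same time point.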

[17] = read-out: CD38, CD38 (gene 952); experiment: BSK_SAg_CD38: BioMAP Diversity Plus: SAg Assay for CD38 Biomarker Activity (AID 2283087); details: primary human HUVEC with PBMC; actives raise or lower the signal
In short: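 Fluorescence ELISA of cell-surface CD38 served as the read-out, with either increase or decrease fitted against DMSO controls. Cells were a human umbilical vein endothelium plus PBMC co-culture under SEB/TSST-1 stimulation, measured 24 h after dosing.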

[18] = read-out: CD40, CD40 (gene 958); experiment: BSK_SAg_CD40: BioMAP Diversity Plus: SAg Assay for CD40 Biomarker Activity (AID 2283088); details: primary human HUVEC with PBMC; actives raise or lower the signal
In short: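 HUVEC plus PBMC co-culture, superantigen-activated, with CD40 read by ELISA 24 h after dosing. Curves fitted in both directions against DMSO. Overt cytotoxicity checked by parallel SRB total-protein staining.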

[19] = read-out: CD69, CD69 (gene 969); experiment: BSK_SAg_CD69: BioMAP Diversity Plus: SAg Assay for CD69 Biomarker Activity (AID 2283089); details: primary human HUVEC with PBMC; actives raise or lower the signal;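 for AC50: cell surface CD69 protein quantified by ELISA with fluorescence detection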
In short: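 Primary human vascular co-culture (umbilical vein endothelium with peripheral blood mononuclear cells) exposed to test chemical for 24 h. CD69 levels quantified by fluorescence ELISA; DMSO served as negative control for bidirectional fitting.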

[20] = read-out: CD40, CD40 (gene 958); experiment: BSK_LPS_CD40: BioMAP Diversity Plus: LPS Assay for CD40 Biomarker Activity (AID 2283076); details: primary human HUVEC with PBMC; actives raise or lower the signal
In short: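 HUVEC plus PBMC co-culture stimulated with LPS; CD40 quantified by ELISA 24 h after compound dosing. Fitting was bidirectional relative to DMSO. SRB staining of parallel cultures flagged overt cytotoxicity.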

Measured: AC50

E-selectin (Homo sapiens), sequence (P16581 whole entry, looked up): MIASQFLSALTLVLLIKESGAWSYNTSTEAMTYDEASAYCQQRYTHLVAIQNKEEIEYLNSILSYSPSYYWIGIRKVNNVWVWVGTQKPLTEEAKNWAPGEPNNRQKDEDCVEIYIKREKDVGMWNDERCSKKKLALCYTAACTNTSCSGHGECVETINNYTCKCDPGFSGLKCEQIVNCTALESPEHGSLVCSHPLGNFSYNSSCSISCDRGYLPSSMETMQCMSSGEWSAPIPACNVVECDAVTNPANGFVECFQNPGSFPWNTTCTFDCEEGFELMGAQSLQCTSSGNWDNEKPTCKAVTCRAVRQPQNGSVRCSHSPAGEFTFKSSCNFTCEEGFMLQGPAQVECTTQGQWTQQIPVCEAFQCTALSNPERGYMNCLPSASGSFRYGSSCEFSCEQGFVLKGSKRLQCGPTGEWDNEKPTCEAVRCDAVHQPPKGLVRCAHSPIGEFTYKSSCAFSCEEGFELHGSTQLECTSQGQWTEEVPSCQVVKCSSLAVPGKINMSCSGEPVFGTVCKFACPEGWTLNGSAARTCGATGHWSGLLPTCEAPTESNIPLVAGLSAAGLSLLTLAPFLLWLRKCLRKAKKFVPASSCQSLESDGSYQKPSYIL
Tumor necrosis factor (Homo sapiens), sequence (P01375 whole entry, looked up): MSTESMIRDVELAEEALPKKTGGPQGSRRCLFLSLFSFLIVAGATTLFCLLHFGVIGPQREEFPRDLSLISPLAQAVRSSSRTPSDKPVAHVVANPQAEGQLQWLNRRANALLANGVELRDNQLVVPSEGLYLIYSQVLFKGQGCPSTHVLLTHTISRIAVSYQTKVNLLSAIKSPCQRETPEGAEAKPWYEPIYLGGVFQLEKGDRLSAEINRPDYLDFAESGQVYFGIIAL

CCN(CC)C(=O)c1cccc(C)c1
not listed: [20]
inactive: all other assays above

CCCCOCCOCCOCc1cc2c(cc1CCC)OCO2
active: [8] 13.3 µM | [9] 12.1 µM | [15] 25.3 µM
not listed: [20]
inactive: all other assays above

CCCCCOC(=O)COc1cc(N2C(=O)C3=C(CCCC3)C2=O)c(F)cc1Cl
active: [2] 13.4 µM | [5] 20 µM | [8] 20 µM | [14] 27.8 µM | [15] 20 µM | [16] 15 µM | [18] 20 µM
not listed: [20]
inactive: all other assays above

CCCCOC(=O)[C@@H](C)Oc1ccc(Oc2ccc(C(F)(F)F)cn2)cc1
inactive: all assays above

c1ccc(Nc2ccccc2)cc1
active: [12] 3.51 µM | [15] 13 µM
inactive: all other assays above

CC(C)CCCCCCc1ccc(O)cc1
active: [1] 8.32 µM | [2] 6.18 µM | [3] 5.58 µM | [4] 8.65 µM | [5] 9.76 µM | [6] 9.65 µM | [20] 9.28 µM | [7] 12.1 µM | [9] 13.8 µM | [10] 6.77 µM | [12] 6.36 µM | [13] 9.04 µM | [14] 12.3 µM | [15] 7.19 µM | [16] 10 µM | [17] 8.61 µM | [18] 8.59 µM | [19] 10.7 µM
